Results filed as inconclusive are left out. Activity calls are given as the source filed them. The calls were made as follows: active = hit-call score of the fitted dose curve at least 0.9, where 1 is the maximum; inconclusive = response in the unintended direction; inactive = score below 0.9.
target: human Phosphodiesterase 5 (PDE5), PDE5A (gene 8654) (UniProt O76074); experiment: NVS_ENZ_hPDE5: NovaScreen (NVS) Enzymatic Assay for human Phosphodiesterase 5 (PDE5) (AID 2283194)
In short: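 Recombinant human PDE5 with specific substrate, read 1 h after dosing by fluorescence with electrophoretic mobility-shift separation of substrate and product. Initial single-concentration duplicate screen at 25 uM, actives followed in concentration series; loss of activity versus DMSO.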

SMILES | outcome
CCN1CCC2(CC1)COc1cc3c(cc12)N(C(=O)c1ccc(-c2ccc(-c4nnc(C)o4)cc2C)cc1)CC3 | inactive
CC(=O)[O][Hg][c]1ccccc1 | inactive
CC(C)(C)CC(C)(C)c1ccc(O)cc1 | inactive

target: human Phosphoinositide 3-kinase alpha (PI3Ka), PIK3CA (gene 5290) (UniProt P42336); experiment: NVS_ENZ_hPI3Ka: NovaScreen (NVS) Enzymatic Assay for human Phosphoinositide 3-kinase alpha (PI3Ka) (AID 2283196)
In short: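 Duplicate single-point screen (25 uM), then singleton dose-response (max 50 uM) for compounds meeting the threshold. Cell-free kinase reaction, 1 h; fluorescent mobility-shift readout.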

Chain of human Phosphoinositide 3-kinase alpha (PI3Ka), PIK3CA (gene 5290) (P42336 whole entry, looked up): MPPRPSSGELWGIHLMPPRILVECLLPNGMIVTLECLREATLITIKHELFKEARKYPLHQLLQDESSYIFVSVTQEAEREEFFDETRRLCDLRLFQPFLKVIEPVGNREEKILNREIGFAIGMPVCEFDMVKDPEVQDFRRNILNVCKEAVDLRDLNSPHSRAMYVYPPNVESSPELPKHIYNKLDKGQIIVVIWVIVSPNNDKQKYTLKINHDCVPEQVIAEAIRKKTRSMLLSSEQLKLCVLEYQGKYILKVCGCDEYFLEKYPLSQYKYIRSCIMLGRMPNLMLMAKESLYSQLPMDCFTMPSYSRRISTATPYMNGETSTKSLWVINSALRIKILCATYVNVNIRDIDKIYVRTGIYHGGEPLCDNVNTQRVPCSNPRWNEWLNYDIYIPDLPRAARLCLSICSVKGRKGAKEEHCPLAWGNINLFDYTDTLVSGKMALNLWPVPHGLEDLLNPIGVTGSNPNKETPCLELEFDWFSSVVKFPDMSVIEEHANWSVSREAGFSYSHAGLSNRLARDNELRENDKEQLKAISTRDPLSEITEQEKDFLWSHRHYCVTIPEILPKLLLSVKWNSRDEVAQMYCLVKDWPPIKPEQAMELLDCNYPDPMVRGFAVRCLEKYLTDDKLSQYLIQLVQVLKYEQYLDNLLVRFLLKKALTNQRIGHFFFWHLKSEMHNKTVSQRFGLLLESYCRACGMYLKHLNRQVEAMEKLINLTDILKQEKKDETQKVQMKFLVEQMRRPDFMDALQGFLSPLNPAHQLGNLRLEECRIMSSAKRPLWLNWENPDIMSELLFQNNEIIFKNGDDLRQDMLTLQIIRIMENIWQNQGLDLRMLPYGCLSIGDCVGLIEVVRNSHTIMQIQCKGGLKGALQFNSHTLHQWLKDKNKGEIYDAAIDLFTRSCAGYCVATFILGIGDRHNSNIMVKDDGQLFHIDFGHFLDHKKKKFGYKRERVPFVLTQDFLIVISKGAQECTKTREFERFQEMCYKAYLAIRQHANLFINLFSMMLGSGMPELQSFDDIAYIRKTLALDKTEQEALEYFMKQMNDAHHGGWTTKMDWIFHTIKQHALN

SMILES | outcome | AC50
COP(=S)(OC)Oc1cc(Cl)c(Cl)cc1Cl | inactive | –
C(=NC1CCCCC1)=NC1CCCCC1 | inactive | –
CCNc1nc(NC(C)(C)C)nc(SC)n1 | inactive | –
Nc1ccc(-c2ccc(N)c(Cl)c2)cc1Cl | inactive | –
ClCCBr | – | 383 nM (active)
COP(=S)(OC)Oc1c(Cl)cc(C)cc1Cl | inactive | –
O=[N+]([O-])c1ccc2c3c(cccc13)CC2 | inactive | –
Cc1ccccc1N | inactive | –
CC(C)C1CCC(Cc2ccc(Cl)cc2)C1(O)Cn1cncn1 (stereo not given) | inactive | –

target: human Phosphatase and Tensin Homolog (PTEN), PTEN (gene 5728) (UniProt P60484); experiment: NVS_ENZ_hPTEN: NovaScreen (NVS) Enzymatic Assay for human Phosphatase and Tensin Homolog (PTEN) (AID 2283203)
Experimental: NVS_ENZ_hPTEN is a biochemical, single-readout assay that uses extracted gene-proteins in a cell-free assay. Measurements were taken 1 hour after chemical dosing in a 384-well plate.NVS_ENZ_hPTEN is one of one assay component(s) measured or calculated from the NVS_ENZ_hPTEN assay. It is designed to make measurements of enzyme activity, a form of enzyme reporter, as detected with fluorescence intensity signals by Fluorescence and electrophoretic mobility shift technology.Data from the assay component NVS_ENZ_hPTEN was analyzed into 1 assay endpoint. This assay endpoint, NVS_ENZ_hPTEN, was analyzed in the positive analysis fitting direction relative to DMSO as the negative control and baseline of activity. Using a type of enzyme reporter, loss-of-signal activity can be used to understand changes in the enzymatic activity as they relate to the gene PTEN. Furthermore, this assay endpoint can be referred to as a primary readout, because this assay has produced multiple assay endpoints where this one serves a enzymatic activity function. To generalize the intended target to other relatable targets, this assay endpoint is annotated to the phosphatase intended target family, where the subfamily is dual-specific phosphatase.
Binding assays used specific radioligands (tritiated, iodinated) with non-radioactive competitive displacement ligands in agonist or antagonist protocols (as indicated) and various reference compounds and inhibitors to titrate specific binding to receptors and transporters. Most enzyme assays (CYPs, kinases, phosphatases, proteases, HDACs) used recombinant protein and specific substrates (fluorescence mostly, some colorimetric and radioactive) and inhibitors, followed by a biochemical separation of substrate and product. All assays for the biochemical HTS were initially run in duplicate at a single concentration (10 uM for CYP450 assays and 25 uM for all others). […] Each assay was run with positive and negative controls, and concurrent controls on every plate. The follow-up (secondary) screen tested active chemical-pairs in concentration series, as well as a few additional assays not tested in the primary screen, some selected negative inactives, and several cases re-run in the concentration series for confirmatory purposes.

Chain of human Phosphatase and Tensin Homolog (PTEN), PTEN (gene 5728) (P60484 whole entry, looked up): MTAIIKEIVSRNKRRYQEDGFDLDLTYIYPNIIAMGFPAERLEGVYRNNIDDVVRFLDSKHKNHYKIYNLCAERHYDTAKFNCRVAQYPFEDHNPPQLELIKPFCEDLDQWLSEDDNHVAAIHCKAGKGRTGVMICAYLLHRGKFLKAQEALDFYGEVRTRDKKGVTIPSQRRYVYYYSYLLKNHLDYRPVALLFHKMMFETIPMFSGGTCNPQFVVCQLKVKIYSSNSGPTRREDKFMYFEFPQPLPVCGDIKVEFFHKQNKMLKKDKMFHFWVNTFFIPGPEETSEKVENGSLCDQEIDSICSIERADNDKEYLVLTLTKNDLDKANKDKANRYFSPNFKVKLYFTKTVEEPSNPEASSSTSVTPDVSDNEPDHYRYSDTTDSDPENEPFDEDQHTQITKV

SMILES | outcome | AC50
COP(=S)(OC)Oc1cc(Cl)c(Cl)cc1Cl | inactive | –
COC[C@H](C)N(C(=O)CCl)c1c(C)csc1C | inactive | –
N#CCc1ccc(Cl)cc1 | – | 1.32 µM (active)
CN(CCCC(=O)c1cccnc1)N=O | – | 0.00229 µM (active)
O=C(c1ccccc1)C(Cl)Cl | – | 14.1 µM (active)

target: human Protein Tyrosine Phosphatase Non-receptor Type 9 (PTPN9), PTPN9 (gene 5780) (UniProt P43378); experiment: NVS_ENZ_hPTPN9: NovaScreen (NVS) Enzymatic Assay for human Protein Tyrosine Phosphatase Non-receptor Type 9 (PTPN9) (AID 2283209)
In short: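 Sf9-expressed enzyme in a cell-free assay, fluorescence read 1.33 h after dosing with mobility-shift separation of substrate and product. Tested at 25 uM in duplicate, then up to 50 uM; signal loss versus DMSO.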

Chain of human Protein Tyrosine Phosphatase Non-receptor Type 9 (PTPN9), PTPN9 (gene 5780) (P43378 whole entry, looked up): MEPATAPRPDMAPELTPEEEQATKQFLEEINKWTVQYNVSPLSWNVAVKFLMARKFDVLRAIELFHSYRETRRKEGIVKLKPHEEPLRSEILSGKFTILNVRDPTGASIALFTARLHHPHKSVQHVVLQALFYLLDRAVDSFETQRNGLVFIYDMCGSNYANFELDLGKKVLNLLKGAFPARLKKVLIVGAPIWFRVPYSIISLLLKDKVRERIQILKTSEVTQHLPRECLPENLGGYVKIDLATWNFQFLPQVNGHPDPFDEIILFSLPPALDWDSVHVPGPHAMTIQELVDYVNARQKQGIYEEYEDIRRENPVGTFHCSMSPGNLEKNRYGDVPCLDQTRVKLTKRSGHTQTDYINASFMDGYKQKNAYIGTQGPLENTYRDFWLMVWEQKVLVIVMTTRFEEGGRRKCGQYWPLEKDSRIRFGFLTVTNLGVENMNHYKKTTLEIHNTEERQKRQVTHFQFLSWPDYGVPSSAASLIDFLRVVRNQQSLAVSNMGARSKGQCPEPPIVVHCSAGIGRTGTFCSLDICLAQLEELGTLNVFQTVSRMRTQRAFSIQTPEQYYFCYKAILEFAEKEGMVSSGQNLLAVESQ

SMILES | AC50 | outcome
CC(=O)[O][Hg][c]1ccccc1 | 17 µM (active) | –
CC(C)(C)CC(C)(C)c1ccc(O)cc1 | – | inactive
COc1cc(-c2ccc(N)c(OC)c2)ccc1N | 40.1 µM (active) | –

— PubChem BioAssay (EPA / NIEHS)
